Laboratory results as given in PubChem BioAssay AID2391 (Southern Research Specialized Biocontainment Screening …, 2010).
The campaign covered roughly 310,000 compounds. About 410 (0.13%) were called active. Not shown: some 2% with an inconclusive outcome. How the calls were made is not given here. The list is a sample of the results. Potency and affinity values are given separately.

test: RSV antiviral activity via CPE protection, HEp-2 cells, primary 10 µM value included (AID 2391); conditions: RSV-induced CPE inhibition, at 10 µM, stronger effect = higher value

CPE inhibition, inactive:
COC(=O)/C=C1\S/C(=N/NC(=O)c2ccc(OC)cc2)NC1=O -1.09%
C/C(N)=C(/C#N)C(=O)COC(=O)c1ccc(C#N)cc1 0.83%
C/C(N)=C(/C#N)C(=O)COC(=O)c1ccc(O)cc1 1.45%
O=C1CC(C(=O)N2CCc3ccccc32)CN1c1ccc(F)cc1 (stereo not given) 2.7%
O=C(CNC(=O)c1ccc(Cl)cc1)OCc1nc2ccccc2s1 3.12%
Cc1cc(-c2nc3cccnc3s2)ccc1NS(=O)(=O)c1cccs1 3.81%
Cc1ccc(-c2nc3cccnc3s2)cc1NS(C)(=O)=O 0.25%
CCOc1ccc(NC(=O)CN(C)S(=O)(=O)c2ccc(-c3ccc(=O)[nH]n3)s2)cc1 3.93%
CCOC(=O)c1ccc(NC(=S)N2CCSC2c2ccc(OC)cc2)cc1 (stereo not given) 11.4%
CCOC(=O)c1ccc(NC(=S)N2CCSC2c2ccc(Cl)cc2)cc1 (stereo not given) 52%
O=C(Cn1ncc2c1-c1ccccc1OC2)N1CCN(Cc2ccccc2)CC1 -1.42%
COc1ccc(C(=O)NN2CCCCC2)cc1OC 1.22%
COc1ccccc1COCC(O)CN1CCN(S(=O)(=O)c2cccc(F)c2)CC1 (stereo not given) 0.54%
Cc1ccc(NC(=O)CC(N)=S)cc1 0.37%
CC(=O)COc1ccc2c3c(c(=O)oc2c1)CCCC3 27%
O=C(O)COc1ccc2c3c(c(=O)oc2c1)CCCC3 -1.38%
O=C(O)c1ccccc1NCc1ccco1 0.7%
CC(=O)Nc1ccc(S(=O)(=O)n2cnc3cc(C)c(C)cc32)cc1 14.6%
CCc1ccc(/C(C)=N/NC(=O)CNC(=O)/C=C/c2ccccc2OC)cc1 5.6%
COc1ccc(/C(C)=N/NC(=O)CNC(=O)/C=C/c2ccccc2OC)cc1 2.31%
O=c1cc(CN2CCN(C/C=C/c3ccccc3)CC2)c2cc(O)c(-c3ccccc3)cc2o1 2.21%
CC(=O)NCCN=C(C)c1sc2ccccc2c1O 2.52%
CCCCNC(=O)CC1N=C2c3ccccc3N=C(SCC(=O)Nc3ccccc3OC)N2C1=O (stereo not given) 8.13%
CCCCNC(=O)CC1N=C2c3ccccc3N=C(SCC(=O)Nc3cccc(OC)c3)N2C1=O (stereo not given) 0.81%
Cn1ccnc1SCC(=O)Nc1cccc(S(=O)(=O)N2CCCCC2)c1 5.08%
O=C(Nc1nc(-c2ccc(Cl)cc2Cl)cs1)C1CCCO1 (stereo not given) 7.12%
COc1ccc(C(=O)NCc2nc3ccccc3[nH]2)cc1OC 1.66%
COc1cc(/C=C/C(=O)NCc2nc3ccccc3[nH]2)cc(OC)c1OC 3.24%
CCCSC1=C(C#N)C(c2cccs2)CC(=O)N1 (stereo not given) 0.6%
CC1=C(C(=O)OC(C)C)C2(O)C(=O)c3ccccc3C2(O)N1 (stereo not given) 0.34%
CC(C)CNC(=O)c1cc([N+](=O)[O-])ccc1N1CCCCC1 1.62%
CC12CCC(=O)C=C1CCC1C2C(=O)CC2(C)C1CC[C@]2(O)C(=O)CO (stereo not given in full) 1.47%
CC(CCc1ccc(O)cc1)NCc1ccc(Cl)cc1Cl (stereo not given) 0.07%
CC(CCc1ccc(O)cc1)NCCC(c1ccccc1)c1ccccc1 (stereo not given) 1.43%
COc1ccc(C(=O)NCc2nnc(SCC(=O)N3CCC(C)CC3)o2)cc1 1.04%
Cc1ccc(C2(c3ccc(C)cc3)CC2C(=O)NC(C)C)cc1 (stereo not given) 10.9%
O=C(Nc1cccc(C(=O)Nc2cccc(C(F)(F)F)c2)c1)c1ccc(=O)[nH]c1 0.31%
Cc1cc(OC(C)C(=O)NCCN2CCOCC2)c2c(C)cc(=O)oc2c1 (stereo not given) 1.3%
COC(=O)Nc1ccc(S(=O)(=O)N2CCCc3ccccc32)cc1 1.75%
CC(=O)Nc1ccc(S(=O)(=O)N2CCCc3ccccc32)cc1 1.45%
COc1ccccc1CCNS(=O)(=O)c1cc2c3c(c1)CCN3C(=O)CC2 2.18%
CC(=O)c1cc2c(cc1NC(=O)c1ccc(C)cc1)OCO2 1.4%
COc1ccc(CC(=O)Nc2cccc(-c3cn4ccccc4n3)c2)cc1 20.4%
Cc1cccc2nc(-c3cccc(NC(=O)c4ccc(Cl)cc4)c3)cn12 6.87%
Cc1cc(Cl)cc(C)c1OCCCCCn1ccnc1 16.9%
Cc1cc(Cl)cc(C)c1OCCCCn1ccnc1 0.28%
Cc1cc(C(=O)Nc2ccccc2C)c2ccccc2n1 -1.47%
CCn1c(SCc2ccc(F)cc2)nnc1-c1nn(-c2ccccc2)ccc1=O 5.54%
CCn1c(SC)nnc1-c1nn(-c2ccccc2)ccc1=O 3.93%
CCOc1ccc(Nc2ccc(S(=O)(=O)N3CCN(C)CC3)cc2[N+](=O)[O-])cc1OCC 2.73%
C/C(N)=C(/C#N)C(=O)CSc1nc2ccccc2c(=O)n1-c1ccc(C)c(Cl)c1 3.58%
C/C(N)=C(/C#N)C(=O)CSc1nc2ccccc2c(=O)n1-c1ccc(C)cc1 1.33%
COC(=O)c1cc2c(C)c(C)c3ccccn3c-2c1C(=O)OC 2.03%
COC(=O)c1cc2n3ccccc3c(C)c(-c3ccccc3)c-2c1C(=O)OC 25.1%
COc1ccc(NC(=O)C2C3C=CC4(O3)C2C(=O)N(CCN2CCCCC2C)C4C(=O)NC2CCCCC2)cc1 (stereo not given) -0.76%
Cc1cc(C)c(C)c(C(=O)CSc2nnc(-c3ccc4[nH]c(C)c(C)c4c3)o2)c1C 55.5%
Cc1[nH]c2ccc(-c3nnc(SCC(=O)c4ccc(F)cc4)o3)cc2c1C -1.57%
COc1cc(C)c(C(C)C)cc1S(=O)(=O)n1cnc(C)c1 11.6%
Cc1cc(C)c2c(-n3cccc3)c(C(=O)NNS(=O)(=O)c3ccc(Br)cc3)sc2n1 53.3%
Cc1cc(C)c2c(-n3cccc3)c(C(=O)NNS(=O)(=O)c3ccccc3)sc2n1 15.3%
COc1ccc(N(CC(=O)NCc2ccc(Cl)cc2)S(=O)(=O)c2c(C)n[nH]c2C)cc1 2.71%
O=C(O)c1cc(NS(=O)(=O)c2cccs2)cc(NS(=O)(=O)c2cccs2)c1 0.42%
Cc1cc(C)n2nc(-c3ccccc3)cc2n1 -2.3%
COc1ccc(-c2cc3nc(C)cc(C)n3n2)cc1 2.75%
COc1ccc(CNc2ncnc3sccc23)cc1OC 0.7%
COc1ccc(NCC(=O)Nc2cc(S(=O)(=O)N3CCOCC3)ccc2N2CCOCC2)c(OC)c1 1.68%
COc1ccccc1CC(=O)Nc1cc(S(=O)(=O)N2CCOCC2)ccc1N1CCOCC1 0.24%
CC1CCCC(C)N1C(=O)CSc1nccc(=O)[nH]1 (stereo not given) 0.35%
COC(=O)c1ccc(C(=O)OCc2nc3cc4ccccc4cc3[nH]2)cc1 2.73%
Cc1ccc2nc(Cc3ccc(N)cc3)[nH]c2c1 -0.3%
Nc1ccc(C(=O)OCc2nc3ccccc3[nH]2)cc1 1.24%
Nc1ccc2nc(Cc3ccccc3)[nH]c2c1 -1.63%
Cc1cccc(N2CCN(C(=O)C3CCC(=O)N(C4CC4)C3)CC2)c1C (stereo not given) -0.26%
O=C(Cc1ccc(-n2c(=O)c3ccccc3n(CC(=O)Nc3ccc(F)cc3F)c2=O)cc1)NCc1ccco1 -0.99%
CCN(CC(=O)Nc1ccc(OC)cc1)C(=O)c1ccccc1Sc1ccccc1C#N -1.42%
Cc1cc(C)cc(NC(=O)C2CCCN2S(=O)(=O)c2cccc3cccnc23)c1 (stereo not given) 58.5%
COc1ccccc1CNC(=O)C1CCN(S(=O)(=O)c2cccc3cccnc23)CC1 3.16%
Cc1ccc(NC(=O)C2CCCN2S(=O)(=O)c2cccc3cccnc23)cc1F (stereo not given) 52.8%
COc1ccc(NC(=O)C2CCCN2S(=O)(=O)c2cccc3cccnc23)c(OC)c1 (stereo not given) 7.4%
Cc1ccccc1NC(=O)C1CCCN(S(=O)(=O)c2cccc3cccnc23)C1 (stereo not given) 0.2%
COc1ccccc1CNC(=O)C1CCCN(S(=O)(=O)c2cccc3cccnc23)C1 (stereo not given) 0.63%
COc1cccc(CN2CC(C(=O)NCCn3ccc(C)n3)CCC2=O)c1 (stereo not given) 0.1%
Cc1ccc2[nH]c(=O)c(N3CCOCC3)c(-c3ccccc3)c2c1 0.29%
CSCCC1NC(=O)N(CC(=O)Nc2c(C(C)C)cccc2C(C)C)C1=O (stereo not given) -0.56%
C/C(CCc1ccccc1)=N\NC(=O)CC(=O)NCCc1ccccc1 1.3%
CCSc1nnc(SCC(=O)N2CCN(C(=O)c3ccco3)CC2)s1 1.6%
Cc1ccc(-c2noc(CCC(=O)NCCc3ccccc3Cl)n2)cc1 15.4%
Cn1c(C(=O)NCc2cccs2)cc2c(=O)n(C)c3ccccc3c21 0.91%
COc1ccc(CNC(=O)c2cc3c(=O)[nH]c4ccccc4c3n2C)cc1 2.27%
Cn1c(C(=O)NCC2CCCO2)cc2oc3ccccc3c21 (stereo not given) 3.52%
COCCNC(=O)c1cc2oc3ccccc3c2n1C 1.43%
CCOc1ccc(CNC(=O)CCn2c(=O)oc3ccccc32)cc1 2.74%
Cc1ccc(CNC(=O)c2cc3c(=O)n(C)c4ccccc4c3n2C)cc1 0.79%
Cc1c(C(=O)NCc2cccs2)oc2ccccc12 6.49%
Cc1ccc2c(c1)cc(C(=O)N[C@@H](Cc1ccccc1)C(=O)O)n2C 1.38%
